YB-1 expr inh = YB-1 expression inhibition. delta delta Cp (YB-1 minus CDIP) (concentration not given with the values). AID 434959. U2OS, qRT-PCR YB-1 vs CDIP delta delta Cp, 16 h; active compounds read high; zero = DMSO, each unit about twofold. actives 0.37% (n = 30,000);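 active means delta delta Cp rounded down to an integer at or above 3, about 3 SD of DMSO wells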;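 further: higher means less YB-1 transcript or more CDIP transcript relative to DMSO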
U2OS ROS induce = inducers of reactive oxygen species in cancer cells; U2OS ROS induction, H2DCF-DA fluorescence; actives 2% (n = 46,000); AID 624156; ROS induction (% of piperlongumine), % at 10 µM; in the data active means ROS induction above about 79%, passing the limit was not always enough;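 further: 0% = DMSO vehicle median and 100% = reference compound median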
PD-1 reversal = activators reversing PD-1 mediated T-cell inhibition | 29,000 tested, under 10 active | primary human CD4 T cells, PD-L1 beads, CellTiter-Glo 96 h | AID 2316 | activation, % (no concentration beside the values); call rule not given here;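 further: 0% = median vehicle wells and 100% = positive control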
The depositor's hits bear a star; x = not tested or not shown. Only some compounds are listed: those with a hit (about 2.1% of all), similar ones and a draw of the others.

SMILES	YB-1 expr inh	U2OS ROS induce	PD-1 reversal
COC(=O)CCCCCCC(=O)N/N=C/c1cc(O)ccc1Br	-0.34	26	x
CCn1c(C)nc2c(=O)oc3ccccc3c21	-0.42	13	1
O=C(N/N=C/c1c(F)c(F)c(F)c(F)c1F)c1ccccn1	-0.4	117*	x
COc1ccc(S(=O)(=O)N(C)C[C@@H]2Oc3c(NC(=O)c4nc5ccccc5s4)cccc3C(=O)N([C@H](C)CO)C[C@@H]2C)cc1	-0.15	25	-5
C[C@H]1CN([C@@H](C)CO)C(=O)c2cccc(NC(=O)C3CC3)c2O[C@@H]1CN(C)Cc1ccc(Oc2ccccc2)cc1	0.0039	94*	x
COc1ccccc1N=C(NO)C(=Nc1ccccc1OC)NO	x	-24	x
CCN(CC(=O)Nc1cc([N+](=O)[O-])ccc1C)S(=O)(=O)c1ccc2ccccc2c1	x	5	2
C[C@H](CO)N1C[C@H](C)[C@H](CN(C)C(=O)Nc2ccc3c(c2)OCO3)Oc2c(NS(=O)(=O)c3ccccc3)cccc2C1=O	0.59	100*	x
COc1ccc(NC(=O)Cc2nc(-c3ccc([N+](=O)[O-])cc3)cs2)cc1	x	94*	-2
C[C@H]1CN([C@@H](C)CO)C(=O)c2cccc(NS(=O)(=O)c3ccc(F)cc3)c2O[C@@H]1CN(C)Cc1ccc(Oc2ccccc2)cc1	0.1	104*	-3
C[C@@H]1CCCCO[C@H](CN(C)S(C)(=O)=O)[C@@H](C)CN([C@H](C)CO)C(=O)c2cc(NC(=O)Cc3ccccc3)ccc2O1	0.014	5	1
CC(C)n1nnc2c(=O)oc3ccccc3c21	x	79*	x
CCOc1ccccc1-c1nnc(SCC(=O)Nc2ccc(I)cc2)o1	x	-3	-3
C[C@@H]1CN([C@H](C)CO)C(=O)c2cccc(NC(=O)CCCCCC(=O)Nc3ccccc3N)c2O[C@@H]1CN(C)Cc1ccccc1	-0.7	2	1
C[C@@H]1CCCCO[C@H](CN(C)C(=O)c2ccncc2)[C@@H](C)CN([C@H](C)CO)C(=O)c2cc(NC(=O)NC3CCCCC3)ccc2O1	0.12	123*	1
COc1ccc(S(=O)(=O)N2CCC(C(=O)Nc3ccc(NC(C)=O)cc3)CC2)cc1OC	x	x	0
CC(C)(C)CC(=O)NCc1ccccn1	x	-13	x
COc1ccc(CCNC(=O)c2ccc3c(=O)n(CC4CCCO4)c(=S)[nH]c3c2)cc1OC (centres undefined)	-0.46	3	5
C[C@H]1CN([C@@H](C)CO)C(=O)c2cccc(NC(=O)C3CCCCC3)c2O[C@H]1CN(C)Cc1ccc(Oc2ccccc2)cc1	0.3	34	0
COC(=O)c1ccccc1NC(=O)COc1ccc([N+](=O)[O-])c(C)c1	x	138*	2
NS(=O)(=O)c1ccc(CCNC(=O)c2cc3c(s2)-c2ccccc2OC3)cc1	x	2	x
C[C@@H]1CN([C@H](C)CO)C(=O)Cc2cc(NS(=O)(=O)c3ccccc3)ccc2O[C@H]1CN(C)C	-0.22	-2	0
COC(=O)C(CC#Cc1ccc2c(c1)[C@]1(C(=O)N2)[C@H](c2ccc(OCCO)cc2)N2[C@H](c3ccccc3)[C@H](c3ccccc3)OC(=O)[C@H]2[C@@H]1C(=O)N1CCN(c2ncccn2)CC1)C(=O)OC	-0.17	54	x
Cc1ccsc1/C=N/NC(=O)CCCCCC(=O)O	-0.12	-19	x
C[C@H]1CN([C@@H](C)CO)C(=O)Cc2cc(NC(=O)Cc3cn(C)c4ccccc34)ccc2O[C@@H]1CN(C)S(=O)(=O)c1ccc(F)cc1	0.13	89*	3
C[C@@H]1CN([C@@H](C)CO)C(=O)Cc2cc(NC(=O)Cn3cnnn3)ccc2O[C@@H]1CN(C)Cc1ccncc1	0.13	0	x
C[C@@H]1CN([C@@H](C)CO)C(=O)CCCn2nncc2CO[C@@H]1CN(C)C(=O)Nc1ccc(N2CCCCC2)cc1	-0.14	83*	x
O=c1[nH]c(CSc2nnc(-c3ccccc3)n2C2CCCCC2)nc2ccccc12	x	3	-3
N#Cc1ccc(/C=N/NC(=O)c2cccc(C(=O)NO)c2)cc1	-0.8	-9	x
